# In PubChem BioAssay:
# For part of these data: Potency and affinity values are given separately. Activity calls are given as the source filed them.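 The calls were made as follows, unless noted: active = fitted half-maximal concentration within 10 nM to 100 µM, steepness 0.5 to 2, significant signal drop, low assay interference; inactive = the rest.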
# Columns and labels:
# [1] = biological target: Cell division control protein 42 homolog (Homo sapiens) (UniProt P60953); test: activated mutant Cdc42 GTP-binding inhibitors, dose response, biochemical, multiplex bead flow cytometry, Bodipy-FL-GTP (AID 1333;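 active = fitted half-maximal concentration within the tested dose range, moderate curve steepness, a statistically real signal drop, and little compound fluorescence or tag-binding interference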)
# Chain of Cell division control protein 42 homolog (Homo sapiens) (P60953 whole entry, looked up): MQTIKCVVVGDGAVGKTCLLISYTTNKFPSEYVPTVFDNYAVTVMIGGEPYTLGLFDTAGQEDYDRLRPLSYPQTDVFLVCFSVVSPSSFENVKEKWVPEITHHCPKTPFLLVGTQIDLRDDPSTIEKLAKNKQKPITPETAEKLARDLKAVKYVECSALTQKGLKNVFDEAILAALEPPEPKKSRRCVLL
# [2] = biological target: Cell division control protein 42 homolog (Homo sapiens) (UniProt P60953); test: wildtype Cdc42 GTP-binding inhibitors, dose response, biochemical, multiplex bead flow cytometry, Bodipy-FL-GTP (AID 1334;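 active = fitted half-maximal concentration within the tested range, moderate curve steepness, significant signal drop, and little compound fluorescence or bead-linkage interference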); details: bead-based flow cytometry, Bodipy-FL-GTP binding to GST-Cdc42; at 100 µM (top of the series) unless noted
# [3] = biological target: GTPase HRas (Homo sapiens) (UniProt P01112); test: inhibitors of GTP binding to wildtype Ras, dose response, biochemical, multiplex bead flow cytometry (AID 1335); details: bead-based flow cytometry, Bodipy-GTP binding to GST-Ras; at 100 µM (top of the series) unless noted
# Chain of GTPase HRas (Homo sapiens) (P01112 whole entry, looked up): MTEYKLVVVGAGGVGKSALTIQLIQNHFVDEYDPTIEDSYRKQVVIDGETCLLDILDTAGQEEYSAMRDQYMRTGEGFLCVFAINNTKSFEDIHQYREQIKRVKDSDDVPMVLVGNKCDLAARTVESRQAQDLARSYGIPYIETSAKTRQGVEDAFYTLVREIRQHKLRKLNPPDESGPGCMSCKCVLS
# [4] = tested on: Ras-related protein Rab-7a (dog), GTP binding; test: Rab7 GTP binding inhibitors, potency, dose response, biochemical, wildtype, multiplex bead flow cytometry (AID 1336; call rule not given here)
# [5] = biological target: Ras-related C3 botulinum toxin substrate 1 (Homo sapiens) (UniProt P63000); test: wildtype Rac1 GTP binding inhibitors, dose response, biochemical, multiplex bead flow cytometry (AID 1340;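 active = dose curve with midpoint inside tested range, moderate steepness, plateau gap beyond fit error, low compound glow and bead-link interference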); details: GST-Rac1 beads, Bodipy-FL-GTP binding; at 100 µM (top of the series) unless noted
# [6] = biological target: GTPase HRas (Homo sapiens) (UniProt P01112); test: activated Ras mutant GTP binding inhibitors, dose response, biochemical, multiplex bead flow cytometry (AID 1341;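 active = dose-response curve with midpoint inside the tested range, moderate steepness, significant amplitude and little compound fluorescence or bead-attachment interference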;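 also: GST-tagged constitutively activated Ras mutant immobilized on beads and multiplexed with other GTPases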)
Structure (SMILES),outcome [1],"fluorescence, percent of control (lower = inhibition) [2] [%]","GTP binding, percent of control [3] [%]",outcome [4],"GTP binding signal, raw median fluorescence (lower = inhibition) (MCF (arbitrary fluorescence units)) [5]",outcome [6]
Cc1cc2[nH]c3c(c[n+](C)c4ccccc34)c2cc1C,inactive,35.5,78.4,inactive,253,inactive
O=C(O)c1cccc(NCc2ccccc2)c1,inactive,65.9,86.9,inactive,38.8,inactive
CCC(C)NC(=O)CSc1nc2n[nH]c(C)c2c(=N)n1-c1ccc(OC)cc1 (stereo not given),inactive,36,48.9,inactive,111,inactive
Cc1ccc(-c2cn3cccc(C)c3n2)cc1,inactive,35.6,86,inactive,167,inactive
Clc1ccc(Cn2ncc3c(N4CCOCC4)ncnc32)cc1,inactive,50.5,66.4,inactive,209,inactive
O=C(NCc1ccc(F)cc1)C(c1ccccc1)N(CC1CCCO1)C(=O)Cn1nnc2ccccc21 (stereo not given),inactive,53.6,70.1,inactive,0,inactive
COc1ccc([N+](=O)[O-])cc1NC(=S)NC(NC(=O)Cc1ccc(OC)c(OC)c1)C(Cl)(Cl)Cl (stereo not given),inactive,75.7,139,inactive,151,inactive
COc1cc(C(=O)OCC(=O)Nc2ccc3c(c2)OC(F)(F)O3)ccc1OCc1c(C)noc1C,inactive,52.4,53.9,inactive,186,inactive
O=C(O)c1ccc(COc2cccc(Cl)c2)o1,inactive,60.1,87,inactive,32.8,inactive
Cc1ccc(N2C(=O)c3ccccc3C2Nc2cccnc2)nc1 (stereo not given),inactive,37,84.5,inactive,272,inactive
Cc1nnc(SCC(=O)N2CCOCC2)c2ccccc12,inactive,49.3,61.1,inactive,192,inactive
Cc1c(CCC(=O)O)c(=O)oc2cc3occ(-c4ccc(F)cc4)c3cc12,inactive,29.1,72.6,inactive,160,inactive
CCn1c(SCC(=O)O)nnc1-c1cc2c(C)nn(-c3ccccc3)c2s1,inactive,25.1,64.4,inactive,128,inactive
COc1ccc(C(=O)O)c(OCc2ccccc2C)c1,inactive,62.5,208,inactive,57.3,inactive
CN1CCN(c2ccccc2NC(=O)c2ccc(-c3cccc([N+](=O)[O-])c3)o2)CC1,inactive,40.2,93.9,inactive,308,inactive
